Inconclusive results are not listed. Where a structure was tested more than once in an assay, its records may differ in their call. The source made the active and inactive calls. The calls were made as follows, unless noted: active = hit-call score of the fitted dose curve at least 0.9, where 1 is the maximum; inactive = score below 0.9.
What was measured:
[1] = CCTE_Shafer_MEA_dev_firing_rate_mean: CCTE's Neural Network Formation Assay for Mean Firing Rate, Shafer Lab (AID 2284031)
Summary of the method: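 Rat primary cortical neurons were seeded on multielectrode arrays and treated from plating through day 12, with redosing at each feed. Spontaneous spiking was recorded four times; mean firing rate AUC was fitted downward against DMSO.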

[2] = CCTE_Shafer_MEA_dev_per_burst_spike_percent: CCTE's Neural Network Formation Assay for Percent of Spikes in a Burst, Shafer Lab (AID 2284032);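 as to AC50: fitted as a decrease in burst spike percentage below DMSO baseline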
Summary of the method: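 Rat primary cortical neurons on 16-electrode MEA wells, dosed from plating day 0 for 12 days with renewal on DIV 5 and 9; spikes-in-bursts percentage averaged over bursting electrodes, collapsed as AUC across days 5, 7, 9, 12; loss direction versus DMSO.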

[3] = CCTE_Shafer_MEA_dev_burst_rate: CCTE's Neural Network Formation Assay for Burst Rate, Shafer Lab (AID 2284042)
Summary of the method: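 Cells plated, treated day 0; recorded DIV 5, 7, 9, 12; fed and re-treated DIV 5, 9. Endpoint: bursts per recording time, active-electrode well mean, trapezoidal AUC, fitted in decreasing direction against DMSO baseline.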

[4] = CCTE_Shafer_MEA_dev_per_burst_interspike_interval: CCTE's Neural Network Formation Assay for Burst Interspike Interval, Shafer Lab (AID 2284044);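 also: mean spike spacing inside bursts as AUC over recordings on days 5 7 9 12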
Summary of the method: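 Primary rat cortical neurons on 48-well MEA plates, exposed from day 0 through day 12, treatment renewed at DIV 5 and 9. Within-burst interspike interval recorded days 5, 7, 9, 12, well-averaged, summarised as AUC; negative fit versus DMSO.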

[5] = CCTE_Shafer_MEA_dev_burst_duration_mean: CCTE's Neural Network Formation Assay for Mean Burst Duration, Shafer Lab (AID 2284045)
Summary of the method: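 Primary rat cortical neurons on 48-well 16-electrode MEA plates, exposed from day 0 with renewal at DIV 5 and 9; spontaneous activity recorded on days 5, 7, 9, 12. Well-mean burst duration across bursting electrodes, collapsed as trapezoidal AUC; DMSO baseline.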

[6] = CCTE_Shafer_MEA_dev_interburst_interval_mean: CCTE's Neural Network Formation Assay for Mean Interburst Interval, Shafer Lab (AID 2284046);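 also: well-mean interburst interval of bursting electrodes as AUC over four recording days; curve fitted for decrease in interburst interval relative to DMSO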
Summary of the method: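 Developing rat cortical networks on 48-well MEAs receive compound from the day of plating. Burst intervals from each active electrode are averaged per well, and AUC over the recording days is fitted in the negative direction against DMSO.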

[7] = CCTE_Shafer_MEA_dev_inter_network_spike_interval_mean: CCTE's Neural Network Formation Assay for Mean Inter-network Spike Interval, Shafer Lab (AID 2284047);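 as to AC50: potency for a decrease in mean inter-network spike interval below DMSO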
Summary of the method: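 Rat cortical cultures, 1.5 x 10^5 cells/well on 48-well MEA plates; continuous exposure days 0–12, medium and compound refreshed DIV 5, 9. Mean time between consecutive network-spike peaks; AUC across DIV 5/7/9/12; DMSO baseline, negative fitting direction.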

[8] = CCTE_Shafer_MEA_dev_network_spike_number: CCTE's Neural Network Formation Assay for Number of Network Spikes, Shafer Lab (AID 2284048)
Summary of the method: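 Primary rat cortical neurons on PEI/laminin 48-well MEA plates, dosed from plating day 0 for 12 days, renewed at DIV 5 and 9. Network spike counts recorded DIV 5, 7, 9, 12, collapsed as trapezoidal AUC; DMSO baseline.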

[9] = CCTE_Shafer_MEA_dev_network_spike_peak: CCTE's Neural Network Formation Assay for Mean Number of Electrodes in Network Spike, Shafer Lab (AID 2284049);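 as to AC50: fitted for loss of signal meaning fewer electrodes in network spikes than DMSO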
Summary of the method: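 Network-spike peak electrode count from recordings on days 5, 7, 9 and 12 was combined as trapezoidal area under the curve. Rat cortical cultures were treated continuously from plating, with compound renewed at each feed (DIV 5, 9); fits versus DMSO.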

[10] = CCTE_Shafer_MEA_dev_active_electrodes_number: CCTE's Neural Network Formation Assay for Number of Active Electrodes, Shafer Lab (AID 2284040; active = hit-call score of the fitted dose curve at least 0.9, where 1 is the maximum;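 as to AC50: potency for loss of active electrodes versus DMSO so lower counts are hits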)
Summary of the method: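 Primary rat cortical neurons on 16-electrode MEA wells, exposed from day 0 through day 12 with compound renewed at DIV 5 and 9 feeds. Active electrodes (mean firing ≥5 spikes/min) counted at DIV 5, 7, 9, 12; trapezoidal AUC across days, loss-of-signal versus DMSO.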

[11] = CCTE_Shafer_MEA_dev_bursting_electrodes_number: CCTE's Neural Network Formation Assay for Number of Bursting Electrodes, Shafer Lab (AID 2284043; active = hit-call score of the fitted dose curve at least 0.9, where 1 is the maximum;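 as to AC50: potency is for loss of bursting electrodes relative to DMSO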)
Summary of the method: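 Primary rat cortical neurons plated on 16-electrode MEA wells, exposed from day 0 with compound renewed at DIV 5 and 9. Electrodes bursting ≥1 burst per 2 min counted on days 5, 7, 9 and 12; trapezoidal AUC across days, fitted for loss versus DMSO.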

DIO2 (gene 1734) = test: CCTE_GLTED_hDIO2: CCTE's human Deiodinase 2 (DIO2) Inhibition Assay, Great Lakes Toxicology and Ecology Division (GLTED) Lab (AID 2284050; active = hit-call score of the fitted dose curve at least 0.9, where 1 is the maximum)
Summary of the method: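 hDIO2 enzyme + test chem, 3 h → free iodide from substrate; step 2: Sandell-Kolthoff (Ce IV reduction by As, iodide-catalysed), spectrophotometric read. Triplicate plates; DMSO = baseline.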

[12] = CCTE_Shafer_MEA_acute_cross_correlation_HWHM: CCTE's Neural Acute Assay for Cross Correlation at Half Width at Half Maximum, Shafer Lab (AID 2284026);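 also: spontaneous network firing of rat primary cortical neurons on multiwell microelectrode arrays; percent change per well from pre-dose baseline in spike cross-correlogram half width; hits are a decrease in cross-correlogram half width relative to DMSO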
Summary of the method: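 Rat primary cortical neurons on 48-well MEA plates; 40-min baseline and 40-min post-exposure recordings at 37 C on DIV 13 or 15, compounds 0.03-40 uM. Spikes detected at 8x rms noise; percent change in cross-correlogram HWHM per well vs baseline.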

[13] = CCTE_Shafer_MEA_acute_synchrony_index: CCTE's Neural Acute Assay for Synchrony, Shafer Lab (AID 2284027);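 also: fitted for loss of signal so actives lower synchrony relative to DMSO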
Summary of the method: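 Readout is percent change in the unitless network synchrony index (0 low, 1 high) between a 40-min baseline and a 40-min recording in compound. Cultures were primary rat cortical neurons on MEAs, treated at 0.03-40 uM on DIV 13 or 15.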

[14] = molecular target: Estrogen receptor (Homo sapiens) (UniProt P03372); test: CCTE_Deisenroth_AIME_384WELL_LUC_Active: CCTE's 384-well Estrogen Receptor Transactivation Assay with AIME metabolic competence (ERTA luciferase; metabolism positive), Deisenroth Lab (AID 2284030; active = hit-call score of the fitted dose curve at least 0.9, where 1 is the maximum)
Summary of the method: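 Chemicals (10-point, 0.002-200 uM) were first incubated 2 hours with alginate-immobilized induced male Sprague Dawley rat liver S9. The conditioned medium was then applied to VM7Luc4E2 cells for 24 hours, with ER luciferase induction read by luminescence relative to 17beta-estradiol.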

[15] = molecular target: Estrogen receptor (Homo sapiens) (UniProt P03372); test: CCTE_Deisenroth_AIME_384WELL_LUC_Inactive: CCTE's 384-well Estrogen Receptor Transactivation Assay without AIME metabolic competence (ERTA luciferase; metabolism negative), Deisenroth Lab (AID 2284038; active = hit-call score of the fitted dose curve at least 0.9, where 1 is the maximum;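 also: VM7Luc4E2 breast cells given medium preincubated 2 h with S9-free microspheres; hits raise estrogen receptor luciferase signal so potencies reflect agonists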)
Summary of the method: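 Metabolism-negative mode: chemicals (10-point, 0.002–200 uM) held 2 h with alginate-water microspheres, then conditioned medium applied to VM7Luc4E2 cells for 24 h. Luciferase induction referenced to 17beta-estradiol.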

[16] = CCTE_Deisenroth_AIME_384WELL_CTox_Inactive: Cytotoxicity Assessment (CTOX) in CCTE's 384-well Estrogen Receptor Transactivation Assay without AIME metabolic competence (metabolism negative), Deisenroth Lab (AID 2284039; active = hit-call score of the fitted dose curve at least 0.9, where 1 is the maximum;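 also: cell viability via live-cell protease substrate cleaved to fluorescent probe; cells exposed 24 h to medium preincubated 2 h with alginate-water beads without S9; loss of fluorescence signal means loss of viability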)
Summary of the method: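 Metabolism-negative arm: chemicals (10-point, 0.002 - 200 uM) preincubated 2 h with alginate-water lids, medium moved onto VM7Luc4E2 cells for 24 h. Fluorescent live-cell protease readout; bidirectional curve fit.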

[17] = molecular target: Estrogen receptor (Homo sapiens) (UniProt P03372); test: CCTE_Deisenroth_AIME_384WELL_LUC_Shift: CCTE's 384-well Estrogen Receptor Transactivation Assay with AIME metabolic competence data shift (ERTA luciferase; difference in metabolism positive and negative), Deisenroth Lab (AID 2284041);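 also: shift is response with S9 minus without S9 so positive means metabolism raised ER signal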
Summary of the method: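 Chemicals (0.002–200 uM, 10 points) pre-incubated 2 h with alginate-encapsulated induced male Sprague Dawley rat liver S9 or S9-free, then medium applied 24 h to VM7Luc4E2 cells; luciferase. Endpoint is per-concentration difference, S9-positive minus negative.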

[18] = molecular target: Estrogen receptor (Homo sapiens) (UniProt P03372); test: CCTE_Deisenroth_AIME_96WELL_LUC_Inactive: CCTE's 96-well Estrogen Receptor Transactivation Assay without AIME metabolic competence (ERTA luciferase; metabolism negative), Deisenroth Lab (AID 2284025; active = hit-call score of the fitted dose curve at least 0.9, where 1 is the maximum)
Summary of the method: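 VM7Luc4E2 breast cells, luciferase read 24 h after dosing with medium pre-incubated 2 h on alginate-water lids (metabolism negative). 10-point series 0.002–200 uM, single technical replicate, n≥4; fit relative to 17beta-estradiol.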

Measured: AC50

Sequence of Estrogen receptor (Homo sapiens) (P03372 whole entry, looked up): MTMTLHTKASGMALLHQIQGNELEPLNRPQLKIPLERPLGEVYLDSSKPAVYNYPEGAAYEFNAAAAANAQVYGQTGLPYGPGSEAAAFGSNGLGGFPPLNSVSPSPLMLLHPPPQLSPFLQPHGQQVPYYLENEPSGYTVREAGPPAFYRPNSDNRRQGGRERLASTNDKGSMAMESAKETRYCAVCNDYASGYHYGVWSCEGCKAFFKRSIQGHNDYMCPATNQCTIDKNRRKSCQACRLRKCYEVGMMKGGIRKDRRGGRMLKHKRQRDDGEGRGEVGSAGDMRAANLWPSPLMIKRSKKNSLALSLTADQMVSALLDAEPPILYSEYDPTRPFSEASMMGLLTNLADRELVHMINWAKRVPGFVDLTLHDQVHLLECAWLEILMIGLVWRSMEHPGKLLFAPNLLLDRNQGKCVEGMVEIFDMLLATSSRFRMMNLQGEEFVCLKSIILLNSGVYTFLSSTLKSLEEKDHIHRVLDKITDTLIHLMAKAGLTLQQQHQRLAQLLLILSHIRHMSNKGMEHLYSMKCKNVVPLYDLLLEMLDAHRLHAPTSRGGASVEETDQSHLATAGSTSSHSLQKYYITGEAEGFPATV

Cc1ccc(S(=O)(=O)OCC(F)(F)C(F)(F)C(F)(F)C(F)(F)C(F)(F)C(F)F)cc1
inactive: [1] | [2] | [3] | [4] | [5] | [6] | [7] | [8] | [9]

OCCCC(F)(F)C(F)(F)C(F)(F)F
inactive: [1] | [2] | [10] | [3] | [4] | [5] | [6] | [7] | [8] | [9]

OCC(F)(F)C(F)(F)C(F)(F)C(F)(F)C(F)(F)C(F)F
not listed: DIO2 (gene 1734) | [12] | [13] | [14] | [15] | [16] | [17] | [18]
inactive: all other assays above

O=C(O)C=C(C(F)(F)F)C(F)(F)F
active: [7] 15 µM
inactive: [1] | [2] | [10] | [3] | [11] | [4] | [5] | [6] | [8] | [9]

O=C(O)C(F)(F)C(F)(F)C(F)(F)C(F)(F)C(F)(F)C(F)(F)C(F)(F)C(F)(F)Cl
active: DIO2 (gene 1734) 100 µM
not listed: [12] | [13] | [14] | [15] | [16] | [17] | [18]
inactive: all other assays above

OC[C@@H](O)[C@@H](O)[C@H](O)[C@@H](O)CO
not listed: DIO2 (gene 1734) | [12] | [13] | [14] | [15] | [16] | [17] | [18]
inactive: all other assays above

CCCCC(CC)COP(=O)(O)OCC(CC)CCCC (centres undefined)
inactive: [12] | [13]

O=S(=O)(OCC(F)F)C(F)(F)F
not listed: DIO2 (gene 1734) | [12] | [13] | [14] | [15] | [16] | [17] | [18]
inactive: all other assays above

NC(=O)C(F)(F)C(F)(F)C(F)(F)C(F)(F)F
inactive: [1] | [2] | [3] | [4] | [5] | [6] | [7] | [8] | [9]

CC(C)(C)C(=O)CC(=O)C(F)(F)C(F)(F)C(F)(F)F
active: [2] 23.5 µM | [10] 25.2 µM | [11] 15 µM | [9] 23.7 µM
inactive: [1] | [3] | [4] | [5] | [6] | [7] | [8]

N=C(N)C(F)(F)C(F)(F)C(F)(F)C(F)(F)C(F)(F)C(F)(F)C(F)(F)F
inactive: [1] | [2] | [10] | [3] | [11] | [4] | [5] | [6] | [7] | [8]
active: [9] 26.8 µM

c1ccc(B(c2ccccc2)c2ccccc2)cc1
active: DIO2 (gene 1734) 57.7 µM

O=C(Cl)C(F)(F)C(F)(F)C(F)(F)C(F)(F)C(F)(F)C(F)(F)C(F)(F)C(F)(F)F
active: DIO2 (gene 1734) 69.4 µM

C(=C(c1ccccc1)c1ccccc1)c1ccccc1
active: [14] 4.42 µM | [15] 9.48 µM | [17] 0.869 µM
inactive: [16]

C#C[C@]1(O)CC[C@H]2[C@@H]3CCc4cc(OC)ccc4[C@H]3CC[C@@]21C
active: [18] 0.000372 µM

O=C(O)C(F)(F)C(F)(F)C(F)(F)F
not listed: DIO2 (gene 1734) | [12] | [13] | [14] | [15] | [16] | [17] | [18]
inactive: all other assays above

CC(CCl)OP(=O)(OC(C)CCl)OC(C)CCl (centres undefined)
inactive: [1] | [2] | [10] | [3] | [11] | [4] | [5] | [6] | [7] | [8] | [9]
active: [10] 50 µM | [9] 50 µM

Source: PubChem BioAssay (EPA / NIEHS)
